This passage reports outcome and AC50 results from PubChem BioAssay (EPA / NIEHS).

Active and inactive are the calls of the source. The calls were made as follows: active = hit-call score of the fitted dose curve at least 0.9, where 1 is the maximum; inactive = score below 0.9.

Holding throughout (details): mRNA level, 48 h; actives raise or lower the signal
Read-out in test [1]: Insulin Like Growth Factor 1 (IGF1), IGF1 (gene 3479)
The test is described as follows: LTEA_HepaRG_IGF1: Life Technologies and Expression Analysis (LTEA) Assay for Insulin Like Growth Factor 1 (IGF1) using HepaRG (AID 2283506). The method, boiled down: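 Differentiated human HepaRG cells were dosed for 48 h in serum-free induction medium with 0.5% DMSO, eight half-log concentrations up to 100 uM, in duplicate. IGF1 mRNA was quantified by qRT-PCR normalized to ACTB, GAPDH, POLR2A; bidirectional fitting versus DMSO.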

Read-out in test [2]: Intercellular Adhesion Molecule 1 (ICAM1), ICAM1 (gene 3383)
The test can be described thus: LTEA_HepaRG_ICAM1: Life Technologies and Expression Analysis (LTEA) Assay for Intercellular Adhesion Molecule 1 (ICAM1) using HepaRG (AID 2283507). In outline: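 Differentiated HepaRG cells in serum-free induction medium were exposed in duplicate for 48 h to eight half-log concentrations up to 100 uM in 0.5% DMSO. Transcript levels were measured by qRT-PCR normalized to ACTB, GAPDH and POLR2A; bidirectional fits relative to DMSO.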

Read-out in test [3]: Insulin-like growth factor-binding protein 1 (IGFBP1), IGFBP1 (gene 3484)
The test is described as follows: LTEA_HepaRG_IGFBP1: Life Technologies and Expression Analysis (LTEA) Assay for Insulin-like growth factor-binding protein 1 (IGFBP1) using HepaRG (AID 2283508). The method, boiled down:
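Differentiated human HepaRG cells in serum-free induction medium were exposed in duplicate for 48 h to eight concentrations, top 100 uM with half-log dilutions, in 0.5% DMSO. Transcript levels came from qRT-PCR normalised to ACTB, GAPDH and POLR2A, fitted bidirectionally against DMSO.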

Read-out in test [4]: Interleukin 6 (IL6), IL6 (gene 3569)
The test is described as follows: LTEA_HepaRG_IL6: Life Technologies and Expression Analysis (LTEA) Assay for Interleukin 6 (IL6) using HepaRG (AID 2283509). In outline:
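Differentiated human HepaRG cells, plated 48 h then switched to serum-free induction medium, were exposed in duplicate for 48 h to eight half-log concentrations up to 100 uM in 0.5% DMSO. IL6 mRNA measured by qRT-PCR, normalized to ACTB/GAPDH/POLR2A.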

Read-out in test [5]: Interleukin 6 Receptor (IL6R), IL6R (gene 3570)
The test is described as follows: LTEA_HepaRG_IL6R: Life Technologies and Expression Analysis (LTEA) Assay for Interleukin 6 Receptor (IL6R) using HepaRG (AID 2283510).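 As to AC50: TaqMan qRT-PCR signal normalized to ACTB GAPDH and POLR2A housekeeping genes.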 The method, boiled down: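 Differentiated human HepaRG cells, plated 48 h then switched to serum-free induction medium, were dosed in duplicate for 48 h at eight half-log concentrations up to 100 uM in 0.5% DMSO. IL6R mRNA quantified by qRT-PCR, normalized to ACTB/GAPDH/POLR2A; bidirectional fit versus DMSO.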

Read-out in test [6]: Keratin 19 (KRT19), KRT19 (gene 3880)
The test can be described thus: LTEA_HepaRG_KRT19: Life Technologies and Expression Analysis (LTEA) Assay for Keratin 19 (KRT19) using HepaRG (AID 2283512). In outline: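 Differentiated human HepaRG cells, plated 48 h, were exposed in duplicate for 48 h in serum-free induction medium to eight half-log concentrations up to 100 uM in 0.5% DMSO. KRT19 mRNA was quantified by qRT-PCR, normalized to ACTB, GAPDH and POLR2A, and fitted bidirectionally versus DMSO.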

Read-out in test [7]: JUN Transcription Factor, JUN (gene 3725)
The test is described as follows: LTEA_HepaRG_JUN: Life Technologies and Expression Analysis (LTEA) Assay for JUN Transcription Factor using HepaRG (AID 2283513). In outline:
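Differentiated HepaRG cells were exposed to chemicals for 48 h in serum-free induction medium, 8 concentrations from 100 uM in half-log steps, 0.5% DMSO vehicle, in duplicate. JUN mRNA was quantified by TaqMan qRT-PCR, normalized to ACTB, GAPDH, POLR2A.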

Read-out in test [8]: Lipase C (LIPC), LIPC (gene 3990)
The test is described as follows: LTEA_HepaRG_LIPC: Life Technologies and Expression Analysis (LTEA) Assay for Lipase C (LIPC) using HepaRG (AID 2283514). In outline:
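Differentiated human HepaRG cells in serum-free induction medium were exposed in duplicate for 48 h to eight concentrations (top 100 uM, half-log steps, 0.5% DMSO). LIPC mRNA was quantified by TaqMan qRT-PCR, normalized to ACTB, GAPDH and POLR2A, with bidirectional fitting versus DMSO.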

Read-out in test [9]: Lipoprotein lipase (LPL), LPL (gene 4023)
The test is described as follows: LTEA_HepaRG_LPL: Life Technologies and Expression Analysis (LTEA) Assay for Lipoprotein lipase (LPL) using HepaRG (AID 2283515). In outline:
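Differentiated human HepaRG cells in serum-free induction medium were exposed in duplicate for 48 h to eight half-log concentrations (top 100 uM) in 0.5% DMSO. LPL mRNA was quantified by TaqMan qRT-PCR, normalized to ACTB, GAPDH and POLR2A.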

Read-out in test [10]: MicroRNA 122 (MIR122), gene 406906
The test is described as follows: LTEA_HepaRG_MIR122: Life Technologies and Expression Analysis (LTEA) Assay for MicroRNA 122 (MIR122) using HepaRG (AID 2283516). Also: the transcript read is the microRNA miR-122. The method, boiled down: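 Differentiated human HepaRG cells were exposed 48 h in serum-free induction medium to eight half-log concentrations (top 100 uM, 0.5% DMSO). Transcript level was measured by TaqMan qRT-PCR, normalized to ACTB, GAPDH and POLR2A, and fitted bidirectionally versus DMSO.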

Read-out in test [11]: matrix metalloproteinase-10 (MMP10), MMP10 (gene 4319)
The test is described as follows: LTEA_HepaRG_MMP10: Life Technologies and Expression Analysis (LTEA) Assay for matrix metalloproteinase-10 (MMP10) using HepaRG (AID 2283517). The method, boiled down: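 HepaRG, collagen I, ~100,000 cells/well; serum-free induction medium; 48 h exposure, duplicate, 8-pt half-log to 100 uM, 0.5% DMSO. Readout: TaqMan qRT-PCR, normalized to ACTB/GAPDH/POLR2A; bidirectional fit vs DMSO.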

Read-out in the next test: MYC, MYC (gene 4609)
The test can be described thus: LTEA_HepaRG_MYC: Life Technologies and Expression Analysis (LTEA) Assay for MYC using HepaRG (AID 2283518). In outline:
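Differentiated human HepaRG cells, plated 48 h then switched to serum-free induction medium, were exposed in duplicate for 48 h to 8-point half-log series up to 100 uM in 0.5% DMSO. MYC mRNA measured by qRT-PCR, normalized to ACTB/GAPDH/POLR2A.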

Read-out in test [12]: Paternally Expressed 10 (PEG10), PEG10 (gene 23089)
The test can be described thus: LTEA_HepaRG_PEG10: Life Technologies and Expression Analysis (LTEA) Assay for Paternally Expressed 10 (PEG10) using HepaRG (AID 2283520). In outline:
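Differentiated HepaRG cells, plated 48 h then switched to serum-free induction medium, were exposed in duplicate for 48 h to eight half-log concentrations topping at 100 uM in 0.5% DMSO. PEG10 mRNA was quantified by TaqMan qRT-PCR, normalised to ACTB, GAPDH and POLR2A.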

Read-out in test [13]: Nuclear factor NF-kappa-B p105 subunit (Homo sapiens) (UniProt P19838)
The test can be described thus: LTEA_HepaRG_NFKB1: Life Technologies and Expression Analysis (LTEA) Assay for Nuclear Factor Kappa B Subunit 1 (NFKB1) using HepaRG (AID 2283521).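 As to outcome: TaqMan qRT-PCR transcript normalised to ACTB GAPDH and POLR2A housekeeping genes.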 In outline: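 NFKB1 transcript was measured by TaqMan qRT-PCR on Fluidigm arrays, normalised to three housekeeping genes and fitted in both directions against 0.5% DMSO. HepaRG cells were dosed in duplicate for 48 h in serum-free induction medium, eight half-log steps from 100 uM.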

Read-out in test [14]: Protein phosphatase 2A (PPP2R4), PTPA (gene 5524)
The test can be described thus: LTEA_HepaRG_PPP2R4: Life Technologies and Expression Analysis (LTEA) Assay for Protein phosphatase 2A (PPP2R4) using HepaRG (AID 2283522). The method, boiled down: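 Differentiated HepaRG cells in serum-free induction medium were exposed in duplicate for 48 h to eight concentrations, top 100 uM with half-log dilutions, in 0.5% DMSO. PPP2R4 mRNA was quantified by TaqMan qRT-PCR, normalized to ACTB, GAPDH and POLR2A.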

Read-out in test [15]: Phosphatase and tensin (PTEN), PTEN (gene 5728)
The test is described as follows: LTEA_HepaRG_PTEN: Life Technologies and Expression Analysis (LTEA) Assay for Phosphatase and tensin (PTEN) using HepaRG (AID 2283523). In outline:
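Differentiated human HepaRG cells, plated 48 h then switched to serum-free induction medium, were exposed in duplicate for 48 h to eight half-log concentrations up to 100 uM in 0.5% DMSO. PTEN mRNA measured by TaqMan qRT-PCR, normalized to ACTB/GAPDH/POLR2A, bidirectional fit versus DMSO.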

Read-out in test [16]: solute carrier (SLC22A1), SLC22A1 (gene 6580)
The test can be described thus: LTEA_HepaRG_SLC22A1: Life Technologies and Expression Analysis (LTEA) Assay for solute carrier (SLC22A1) using HepaRG (AID 2283524). In outline:
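Human HepaRG cells were plated 48 h, switched to serum-free induction medium, then exposed in duplicate for 48 h to 8-point half-log series from 100 uM in 0.5% DMSO. SLC22A1 mRNA measured by qRT-PCR, normalized to ACTB/GAPDH/POLR2A, fitted bidirectionally versus DMSO.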

Read-out in test [17]: Pyruvate Dehydrogenase Kinase 4 (PDK4), PDK4 (gene 5166)
The test can be described thus: LTEA_HepaRG_PDK4: Life Technologies and Expression Analysis (LTEA) Assay for Pyruvate Dehydrogenase Kinase 4 (PDK4) using HepaRG (AID 2283525). The method, boiled down:
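Differentiated human HepaRG cells, pre-cultured 48 h, were exposed in duplicate for 48 h in serum-free induction medium to eight half-log concentrations up to 100 uM in 0.5% DMSO. PDK4 mRNA was quantified by qRT-PCR, normalized to ACTB, GAPDH and POLR2A, bidirectional fitting versus DMSO.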

Read-out in test [18]: matrix metalloproteinase-3 (MMP3), MMP3 (gene 4314)
The test is described as follows: LTEA_HepaRG_MMP3: Life Technologies and Expression Analysis (LTEA) Assay for matrix metalloproteinase-3 (MMP3) using HepaRG (AID 2283519). The method, boiled down: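 Differentiated human HepaRG cells, plated 48 h on collagen I, were exposed in duplicate for 48 h in serum-free induction medium to eight half-log concentrations up to 100 uM in 0.5% DMSO. MMP3 mRNA was quantified by TaqMan qRT-PCR, normalised to ACTB, GAPDH and POLR2A.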

Nuclear factor NF-kappa-B p105 subunit (Homo sapiens), sequence (P19838 whole entry, looked up): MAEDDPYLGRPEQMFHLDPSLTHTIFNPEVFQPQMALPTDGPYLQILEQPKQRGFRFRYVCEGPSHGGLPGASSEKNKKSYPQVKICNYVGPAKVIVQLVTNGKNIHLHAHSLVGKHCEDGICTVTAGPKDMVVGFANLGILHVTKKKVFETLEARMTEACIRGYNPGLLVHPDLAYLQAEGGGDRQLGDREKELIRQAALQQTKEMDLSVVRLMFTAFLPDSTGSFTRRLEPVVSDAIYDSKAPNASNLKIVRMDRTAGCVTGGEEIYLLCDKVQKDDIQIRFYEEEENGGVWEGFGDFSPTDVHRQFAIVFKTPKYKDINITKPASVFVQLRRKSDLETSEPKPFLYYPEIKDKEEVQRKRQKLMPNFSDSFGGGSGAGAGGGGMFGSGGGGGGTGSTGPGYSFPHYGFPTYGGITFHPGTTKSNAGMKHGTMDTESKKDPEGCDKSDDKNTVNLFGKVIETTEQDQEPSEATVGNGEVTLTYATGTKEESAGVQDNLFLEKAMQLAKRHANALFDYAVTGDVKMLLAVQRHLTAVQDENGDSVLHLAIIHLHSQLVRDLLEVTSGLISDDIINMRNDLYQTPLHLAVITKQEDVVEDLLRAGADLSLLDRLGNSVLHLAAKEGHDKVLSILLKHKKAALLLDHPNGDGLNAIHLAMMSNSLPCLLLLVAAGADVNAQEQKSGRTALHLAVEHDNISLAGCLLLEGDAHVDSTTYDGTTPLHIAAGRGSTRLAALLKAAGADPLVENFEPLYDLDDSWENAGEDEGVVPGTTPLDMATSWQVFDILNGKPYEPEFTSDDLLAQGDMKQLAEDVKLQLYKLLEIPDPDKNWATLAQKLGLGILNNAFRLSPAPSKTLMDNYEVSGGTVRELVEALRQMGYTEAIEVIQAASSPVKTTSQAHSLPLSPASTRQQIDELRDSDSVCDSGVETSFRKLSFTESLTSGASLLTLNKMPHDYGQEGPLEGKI

On to `C1CCC(SSC2CCCCC2)CC1`, for which the compound was called inactive in test [1], in test [2], in [3], in test [4], in [5] and in [6]. For the same compound, the outcome in [7] is “inactive”; in [8], “inactive”; in test [9], “inactive”; in [10] it was “inactive”; in test [11], “inactive”; with MYC, MYC (gene 4609), “inactive”. Also, the call in test [12], in test [13], in [14], in [15], in [16] and in test [17] was inactive.
For the compound `O=c1[nH]cc(F)c(=O)[nH]1`, the outcome in [1], in test [2], in test [3], in [4], in test [6] and in test [7] was inactive. Also, the outcome in test [10] is “inactive”; in test [11], “inactive”; with MYC, MYC (gene 4609), “inactive”; in [18], “inactive”; in [12] it was “inactive”; in test [15] it was “inactive”. Moreover, the AC50 in [5] is 51 µM (active); in [8] it was 80.6 µM (active); in test [9] it was 34.5 µM (active); in test [14] it was 51 µM (active); in test [16], 51 µM (active); in test [17], 76 µM (active).
As for `Cc1cc(NC(=O)C(=O)O)cc(C)c1Oc1ccc(O)c2c1CCC2`, the AC50 was 0.022 µM (active) in [1], 0.0224 µM (active) in test [6], 9.92 µM (active) in test [16] and 0.00353 µM (active) in [17]. In addition, the call in test [2], in test [3], in [4], in test [5], in test [7] and in test [8] was inactive. Also, the outcome in [9] was “inactive”; in [10] it was “inactive”; in test [11] it was “inactive”; with MYC, MYC (gene 4609), “inactive”; in test [12] it was “inactive”; in test [14], “inactive”. Besides, the compound was called inactive in [15].
For `COc1cc(-c2nc(NC(=O)c3cc4cc(C)cc(C)c4n3CC(=O)O)sc2CCC2CCCCC2)c(OC)cc1Cl`, the AC50 was 6.45 µM (active) in test [1]; 3.83 µM (active) in [3]; 4.98 µM (active) in [4]; 26.5 µM (active) in [5]; 11.4 µM (active) in test [6]; 10.7 µM (active) in test [7]. Besides, the AC50 in [8] was 6.41 µM (active); in [9], 10.5 µM (active); in test [10] it was 6.1 µM (active); in [11], 3.51 µM (active); with MYC, MYC (gene 4609), 19.8 µM (active); in test [12], 11.9 µM (active). In addition, the AC50 in test [13] is 19.4 µM (active); in test [14], 8.71 µM (active); in [15], 16.8 µM (active); in [16], 7.07 µM (active); in [17] it was 24.4 µM (active). In test [2], the call was inactive.

What is called AC50 is the concentration at which the activity in the assay is half-maximal.
